An excerpt weighted towards active compounds, which were near 19% of everything screened.
TGFb SMAD3 inh: qHTS for Inhibitors of TGF-b | 1.2% of 410,000 active | HepG2 CAGA-GFP TGF-b/SMAD3 reporter, GFP fluorescence, 18 h; TGF-beta stimulated, 500 pg/mL final | Potency, µM (highest dose often 46.1 µM), inactives show at the top dose activity, negative = inhibition, actives largely listed as inhibitors | AID 588855, 2011; note: potency is the fitted concentration of half-maximal effect; % is set by controls: 0 for no effect and ±100 for the full control effect; nearly all actives have a fitted effect of over 65% in size
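Smad-responsive CAGA-GFP expression was quantified in HEPG2 cells exposed to compounds and 500 pg/mL final TGF-beta for 18 h at 37 degrees C; unstimulated wells defined full inhibition.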
TDP1 cell CPT: qHTS for Inhibitors of human tyrosyl-DNA phosphodiesterase 1 (TDP1): qHTS in cells in presence of CPT; chicken DT40 Tdp1-/-;hTDP1 cells + 20 nM CPT, ATP luminescence, 48 h; Potency, µM (titrated, usually from 46.2 µM), for inactives: at the top dose activity change, negative = growth inhibition, hits mostly inhibitors; 12% of 420,000 active; AID 686979, 2013; note: potency is the fitted concentration of half-maximal effect; % is set by controls: 0 for no effect and ±100 for the full control effect; nearly all actives have a fitted effect of over 55% in size
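Chicken DT40 Tdp1-/- cells stably complemented with human TDP1 were seeded at 400 cells/well in medium containing 20 nM camptothecin, exposed to pin-transferred compounds, and grown at 37 °C for at least 48 hr. Viability was read as ATP luminescence.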
TDP1 cell noCPT: qHTS for Inhibitors of human tyrosyl-DNA phosphodiesterase 1 (TDP1): qHTS in cells in absence of CPT | DT40 Tdp1-/- hTDP1 cells, no CPT, ATP luminescence, 48 h | Potency, µM (titrated, usually from 46.2 µM), inactives show top-dose activity change, negative = growth inhibition, usual class: inhibitors | 15% of 420,000 active; note: potency is the fitted concentration of half-maximal effect; % is set by controls: 0 for no effect and ±100 for the full control effect; nearly all actives have a fitted effect of over 55% in size
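DT40 Tdp1-/-;hTDP1 cells, no CPT (DMSO vehicle only), 400 cells/well; compounds pin-transferred; ≥48 hr, 37 °C; CellTiter-Glo 30 min RT dark, luminescence read.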
HepG2 tox: qHTS for Inhibitors of TGF-b: Cytotox Counterscreen; HepG2 CAGA-GFP viability, ATP luminescence, 18 h; Potency, µM (series often up to 46.1 µM), for the others: top-dose activity change, negative = cytotoxicity, actives largely listed as cytotoxic; 0.76% of 410,000 active; AID 588856, 2011; note: potency is the fitted concentration of half-maximal effect
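HepG2 CAGA-GFP cells (1000/well, DMEM with 1% FBS) received compound, then TGF-beta at 500 pg/mL final, and were incubated 18 hours at 37 degrees C. Viability was read by CellTiter-Glo luminescence. Media-only wells were set as complete cell-killing and DMSO as no toxicity.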
S-ASM inh: Inhibitors of Secretory Acid Sphingomyelinase (S-ASM): qHTS | Sphingomyelin phosphodiesterase (Homo sapiens), P17405 | placental ASM, HMU-PC fluorogenic substrate, 60 min | Potency, µM (titrated, usually from 57.5 µM), without a hit: at the highest dose activity change, negative = inhibition, most hits filed as inhibitors | 0.006% of 340,000 active; note: potency is the fitted concentration of half-maximal effect
Target sequence (P17405 47-631 limits assumed): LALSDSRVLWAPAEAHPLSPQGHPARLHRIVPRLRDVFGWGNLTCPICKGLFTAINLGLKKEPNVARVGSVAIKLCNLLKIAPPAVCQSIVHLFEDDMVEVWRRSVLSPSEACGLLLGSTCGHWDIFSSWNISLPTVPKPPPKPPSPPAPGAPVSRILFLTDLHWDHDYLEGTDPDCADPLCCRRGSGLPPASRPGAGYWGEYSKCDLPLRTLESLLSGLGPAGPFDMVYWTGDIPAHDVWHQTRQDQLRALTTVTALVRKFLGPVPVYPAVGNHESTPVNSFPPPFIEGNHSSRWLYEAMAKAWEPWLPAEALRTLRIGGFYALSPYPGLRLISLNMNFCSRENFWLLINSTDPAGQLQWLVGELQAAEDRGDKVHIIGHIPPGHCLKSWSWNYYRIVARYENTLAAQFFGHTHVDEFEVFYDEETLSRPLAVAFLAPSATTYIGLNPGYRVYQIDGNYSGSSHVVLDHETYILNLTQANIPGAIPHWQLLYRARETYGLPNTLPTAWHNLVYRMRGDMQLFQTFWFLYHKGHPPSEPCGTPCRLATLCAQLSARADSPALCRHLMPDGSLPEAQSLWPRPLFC
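HMU-PC0 cleavage (9 uM final) by human placental ASM, 60 min at 37 °C following 10 min compound exposure at RT; stopped at pH 10, fluorescence Ex 386/Em 447 nm.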
IL1B secr inh: qHTS for Inhibitors of Inflammasome Signaling: IL-1-beta AlphaLISA Primary Screen; activity change, % at 57.5 µM; THP-1 LPS/ATP IL-1B secretion, AlphaLISA, 16 h; hits give low values; 4.7% of 360,000 active; AID 743279, 2014; in the data active = activity change below about -50%; inconclusive = mostly about -30% to -49%; note: % is set by controls: 0 for no effect and ±100 for the full control effect
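Secreted IL-1B measured by AlphaLISA bead assay after 16 h compound exposure of THP-1 cells; compounds (final up to 57.5 uM) added 1 h before LPS (250 ng/mL) and ATP (1.25 mM) stimulation; lower signal means less secretion.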
* = called active by the depositor; [ ] = remark or other dose. Unless noted, calls come from the whole dose curve; as a rule, active = well fitted curve in the direction sought with a large enough effect; inconclusive = small, poorly fitted or top-dose-only effect, or another doubt; inactive = no such curve, though single readings can be large; an effect the other way counts as inactive or inconclusive.

Results for O=C(Nc1ncc(Cc2ccc(SC(F)F)cc2)s1)c1ccc(OC(F)F)cc1 ?
TGFb SMAD3 inh: inconclusive; TDP1 cell CPT: 1.3µM*; TDP1 cell noCPT: 1µM*; HepG2 tox: -30%; S-ASM inh: -2%; IL1B secr inh: 22

Results for O=C(O)c1cc2ncc(-c3[nH]ncc3[N+](=O)[O-])cn2n1 ?
TGFb SMAD3 inh: 0%; TDP1 cell CPT: 21%; TDP1 cell noCPT: 0%; HepG2 tox: 0%; S-ASM inh: 0%; IL1B secr inh: 10

What do the screens show for `CNC(=S)N/N=C(\C)c1ccc(C)c(C)c1`?
TGFb SMAD3 inh: 26%; TDP1 cell CPT: 2.6µM*; TDP1 cell noCPT: 3.3µM*; HepG2 tox: -9%; IL1B secr inh: -7

Results for CCOC(=O)C1=C(C)NC(=S)N(C(C)=O)C1c1ccc(OC)c(OC)c1 (stereo unspecified) ?
TGFb SMAD3 inh: 18%; TDP1 cell CPT: 11%; TDP1 cell noCPT: -3%; HepG2 tox: 4%; S-ASM inh: -1%; IL1B secr inh: -3

How did CC(C)c1nc2ccc(C(=O)Nc3ccccc3F)cc2o1 do in these assays?
TGFb SMAD3 inh: -21%; TDP1 cell CPT: 7.3µM*; TDP1 cell noCPT: 5.8µM*; HepG2 tox: -34%

How did CCN(c1ccccc1)S(=O)(=O)c1ccc(Cl)c(C(=O)N(CC2CCCO2)C2CCS(=O)(=O)C2)c1 (stereo unspecified) do in these assays?
TGFb SMAD3 inh: -4%; TDP1 cell CPT: inconclusive; TDP1 cell noCPT: 21µM*; HepG2 tox: -12%; S-ASM inh: 5%; IL1B secr inh: -11

What do the screens show for `CCOC(=O)C1=C(C)NC(C)=C(C(=O)OCC)C1c1cc2ccc(C)cc2[nH]c1=O`?
TGFb SMAD3 inh: 0%; TDP1 cell CPT: 23µM*; TDP1 cell noCPT: inconclusive; HepG2 tox: -8%; S-ASM inh: 37%; IL1B secr inh: 51

What do the screens show for `Cc1cccc2c(C(=O)O)c3cccc(C)c3nc12`?
TGFb SMAD3 inh: 42%; TDP1 cell CPT: 19%; TDP1 cell noCPT: 2%; HepG2 tox: 39%; S-ASM inh: inactive; IL1B secr inh: 11

What do the screens show for `CC(C)C[C@H]1CNC(=S)N1CC1CCN(CC2CCCC2)CC1`?
TGFb SMAD3 inh: 4%; TDP1 cell CPT: -28%; TDP1 cell noCPT: -12%; HepG2 tox: -1%; S-ASM inh: -6%; IL1B secr inh: 14

What do the screens show for `CC1CCc2nc(NC(=O)C3CC3)sc2C1` (stereo unspecified)?
TGFb SMAD3 inh: 4%; TDP1 cell CPT: -12%; TDP1 cell noCPT: -20%; HepG2 tox: -7%; S-ASM inh: 3%; IL1B secr inh: 15

What do the screens show for `NCC12CC3CC(C1)CC(c1ccc(Cl)cc1)(C3)C2`?
TGFb SMAD3 inh: inconclusive; TDP1 cell CPT: 6.5µM*; TDP1 cell noCPT: 6.5µM*; HepG2 tox: -7%; S-ASM inh: -2%; IL1B secr inh: -89*

Results for Cc1ccc(/C=C/c2onc(C)c2S(=O)(=O)N2CCC(C(=O)NCc3ccco3)CC2)cc1 ?
TGFb SMAD3 inh: -5%; TDP1 cell CPT: -29%; TDP1 cell noCPT: -27%; HepG2 tox: -12%

What do the screens show for `COc1ccc(-c2cnnn2-c2ccc(NC(=O)c3ccccc3OC)cc2)cc1`?
TGFb SMAD3 inh: inconclusive; TDP1 cell CPT: 21µM*; TDP1 cell noCPT: inconclusive; HepG2 tox: -9%

How did CN1CCN(c2ccc(NC(=O)c3sc4ccccc4c3Cl)cc2)CC1 do in these assays?
TGFb SMAD3 inh: 28%; TDP1 cell CPT: 12µM*; TDP1 cell noCPT: 13µM*; HepG2 tox: -9%; S-ASM inh: -4%; IL1B secr inh: inconclusive

How did CCCN1Cc2cccc(C(=O)Nc3ccc(C)cc3)c2C1=O do in these assays?
TGFb SMAD3 inh: 0%; TDP1 cell CPT: -13%; TDP1 cell noCPT: -4%; HepG2 tox: -18%; S-ASM inh: -9%; IL1B secr inh: inconclusive

How did CCc1ccc2nc(SCC(=O)N3CC(=O)Nc4ccccc43)c(C#N)cc2c1 do in these assays?
TGFb SMAD3 inh: 0%; TDP1 cell CPT: inconclusive; TDP1 cell noCPT: 16µM*; HepG2 tox: -14%; S-ASM inh: -11%; IL1B secr inh: 56

What do the screens show for `CCc1ccc(-n2c(N3CCN(c4cccc(C)c4C)CC3)nc3ccccc3c2=O)cc1`?
TGFb SMAD3 inh: 2%; TDP1 cell CPT: inconclusive; TDP1 cell noCPT: inconclusive; HepG2 tox: 0%

Results for CCCCCCCCC1=NCCc2c1[nH]c1ccccc21 ?
TGFb SMAD3 inh: inconclusive; TDP1 cell CPT: inconclusive; TDP1 cell noCPT: 21µM*; HepG2 tox: 16µM*; S-ASM inh: 17%; IL1B secr inh: -94*

Results for C=CCSc1nnc(C2CCCN(Cc3ccccc3O)C2)n1C (stereo unspecified) ?
TDP1 cell CPT: 0%; TDP1 cell noCPT: -2%

How did CC(C)(C)NC(=O)C(c1ccccc1F)n1c(=O)c(-c2cc3ccccc3[nH]2)nc2ccccc21 (stereo unspecified) do in these assays?
TDP1 cell CPT: inconclusive; TDP1 cell noCPT: 13µM*; IL1B secr inh: 4

What do the screens show for `CC(O)c1nc2ccccc2n1CCCCOc1ccccc1` (stereo unspecified)?
TGFb SMAD3 inh: inconclusive; TDP1 cell CPT: -24%; TDP1 cell noCPT: 15µM*; HepG2 tox: -24%; S-ASM inh: -2%; IL1B secr inh: -3

Results for CN(C)c1ccc(/C=C2\C=Cc3ccccc32)c(F)c1 ?
TGFb SMAD3 inh: 6%; TDP1 cell CPT: inconclusive; TDP1 cell noCPT: inconclusive; HepG2 tox: -45%

What do the screens show for `COC(=O)c1cccc(-c2cc(Cl)c3c(c2)CC(CNC(=O)c2cccnc2)O3)c1` (stereo unspecified)?
TDP1 cell CPT: 17%[9.04 µM]; TDP1 cell noCPT: inconclusive

What do the screens show for `CCN(CC(=O)Nc1cc(C)on1)CC(=O)Nc1ccccc1C(F)(F)F`?
TGFb SMAD3 inh: inconclusive; TDP1 cell CPT: 4%; TDP1 cell noCPT: -2%; HepG2 tox: -31%; S-ASM inh: 0%; IL1B secr inh: 26
